One sequence from publication PMC7862700, “An all-to-all approach to the identification of sequence-specific readers for epigenetic DNA modifications on cytosine” can be followed below.

Common to all, as to experiment: DAPPL (digital affinity profiling via proximity ligation, sequencing); 10 mM Tris-HCl pH 7.5, 50 mM NaCl, 1 mM DTT, 4% glycerol, room temperature, 30 min; GST-TFs on glutathione beads, 16-mer random dsDNA library, 0.1% formaldehyde crosslink after washing; high values mean tight binding
One experiment has as its target T1, FLI1 (Homo sapiens, UniProt Q01543 1-452).
T1 sequence: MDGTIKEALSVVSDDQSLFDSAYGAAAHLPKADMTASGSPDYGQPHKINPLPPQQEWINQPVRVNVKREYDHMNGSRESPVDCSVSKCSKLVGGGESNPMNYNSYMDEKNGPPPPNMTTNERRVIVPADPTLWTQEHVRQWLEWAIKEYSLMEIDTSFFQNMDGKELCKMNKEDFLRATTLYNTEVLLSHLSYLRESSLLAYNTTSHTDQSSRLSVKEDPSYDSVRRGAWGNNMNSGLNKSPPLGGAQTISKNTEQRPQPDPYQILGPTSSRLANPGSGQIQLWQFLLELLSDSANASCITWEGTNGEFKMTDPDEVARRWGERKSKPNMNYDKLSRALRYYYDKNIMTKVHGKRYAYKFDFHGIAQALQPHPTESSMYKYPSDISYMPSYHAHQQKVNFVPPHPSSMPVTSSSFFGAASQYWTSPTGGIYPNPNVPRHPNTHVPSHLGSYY
The following applies: protein: recombinant; tags: N-terminal GST; dsDNA, one strand shown. The method in brief:
(§1)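 Pools of DNA-barcoded human transcription factors, expressed in yeast as GST fusions on glutathione beads and combined with a tag-only sample, were incubated with 200 nmole of a 16-mer random double-stranded DNA library. Incubation took 30 min at room temperature in Tris/NaCl/DTT/glycerol buffer and was followed by washing, 0.1% formaldehyde crosslinking, proximity ligation (BsaI/T4 ligase, 1 h, 37 °C), PCR amplification and sequencing on an Illumina NextSeq500. Binding signal is the ratio of a hexamer's read frequency for a factor to its frequency for the tag-only sample.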

In another experiment the target is T2, ELK1 (Homo sapiens, UniProt P19419 1-428).
T2 sequence: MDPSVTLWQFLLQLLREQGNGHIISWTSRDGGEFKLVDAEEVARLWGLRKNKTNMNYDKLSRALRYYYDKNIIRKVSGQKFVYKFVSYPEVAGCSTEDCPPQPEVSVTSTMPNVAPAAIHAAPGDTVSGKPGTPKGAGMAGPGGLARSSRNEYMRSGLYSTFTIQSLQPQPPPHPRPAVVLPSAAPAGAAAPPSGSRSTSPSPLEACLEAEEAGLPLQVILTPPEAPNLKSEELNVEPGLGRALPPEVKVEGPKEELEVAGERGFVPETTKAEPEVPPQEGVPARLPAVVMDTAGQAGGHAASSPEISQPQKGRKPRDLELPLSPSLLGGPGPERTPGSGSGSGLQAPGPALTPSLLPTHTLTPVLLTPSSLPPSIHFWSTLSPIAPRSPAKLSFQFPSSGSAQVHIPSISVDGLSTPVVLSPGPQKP
The following applies: protein: recombinant; tags: N-terminal GST; dsDNA, one strand shown. The method in brief:
as §1

The target in the next experiment is T3, GABPA (Homo sapiens, UniProt Q06546 1-454).
T3 sequence: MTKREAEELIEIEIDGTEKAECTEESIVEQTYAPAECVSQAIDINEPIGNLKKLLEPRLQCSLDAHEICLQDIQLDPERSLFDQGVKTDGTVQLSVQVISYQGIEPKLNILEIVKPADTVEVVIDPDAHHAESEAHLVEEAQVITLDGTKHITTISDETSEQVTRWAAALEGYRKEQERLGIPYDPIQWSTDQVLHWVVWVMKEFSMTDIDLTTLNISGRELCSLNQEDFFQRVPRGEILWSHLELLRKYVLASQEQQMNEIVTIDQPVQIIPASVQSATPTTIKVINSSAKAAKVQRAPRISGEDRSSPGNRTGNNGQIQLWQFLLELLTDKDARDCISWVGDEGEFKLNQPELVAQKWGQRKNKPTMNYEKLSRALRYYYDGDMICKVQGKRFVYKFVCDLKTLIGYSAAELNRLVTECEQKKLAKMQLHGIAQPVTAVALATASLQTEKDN
The following applies: protein: recombinant; tags: N-terminal GST; dsDNA, one strand shown. The method in brief: as §1

The target of another experiment is T4, ERG (Homo sapiens, UniProt P11308 1-479).
T4 sequence: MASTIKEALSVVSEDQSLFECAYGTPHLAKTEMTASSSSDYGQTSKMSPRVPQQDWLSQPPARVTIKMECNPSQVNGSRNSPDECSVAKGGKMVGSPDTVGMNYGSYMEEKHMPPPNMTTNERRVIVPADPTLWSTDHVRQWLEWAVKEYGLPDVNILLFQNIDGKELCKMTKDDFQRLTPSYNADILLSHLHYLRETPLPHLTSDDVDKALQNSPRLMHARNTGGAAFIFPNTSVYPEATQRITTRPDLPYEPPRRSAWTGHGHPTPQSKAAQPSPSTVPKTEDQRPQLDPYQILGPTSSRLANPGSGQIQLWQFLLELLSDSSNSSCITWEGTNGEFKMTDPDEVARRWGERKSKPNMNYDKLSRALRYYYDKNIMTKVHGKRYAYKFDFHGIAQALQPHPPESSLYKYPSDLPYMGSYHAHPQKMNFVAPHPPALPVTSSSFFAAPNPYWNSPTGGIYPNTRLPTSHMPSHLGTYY
To be noted: protein: recombinant; tags: N-terminal GST; dsDNA, one strand shown. The method in brief:
as §1

The target of the next experiment is ELF1 (Homo sapiens, UniProt P32519 1-619). The following applies: protein: recombinant; tags: N-terminal GST; dsDNA, one strand shown. The method, boiled down: as §1
Sequence of ELF1 (P32519 whole entry): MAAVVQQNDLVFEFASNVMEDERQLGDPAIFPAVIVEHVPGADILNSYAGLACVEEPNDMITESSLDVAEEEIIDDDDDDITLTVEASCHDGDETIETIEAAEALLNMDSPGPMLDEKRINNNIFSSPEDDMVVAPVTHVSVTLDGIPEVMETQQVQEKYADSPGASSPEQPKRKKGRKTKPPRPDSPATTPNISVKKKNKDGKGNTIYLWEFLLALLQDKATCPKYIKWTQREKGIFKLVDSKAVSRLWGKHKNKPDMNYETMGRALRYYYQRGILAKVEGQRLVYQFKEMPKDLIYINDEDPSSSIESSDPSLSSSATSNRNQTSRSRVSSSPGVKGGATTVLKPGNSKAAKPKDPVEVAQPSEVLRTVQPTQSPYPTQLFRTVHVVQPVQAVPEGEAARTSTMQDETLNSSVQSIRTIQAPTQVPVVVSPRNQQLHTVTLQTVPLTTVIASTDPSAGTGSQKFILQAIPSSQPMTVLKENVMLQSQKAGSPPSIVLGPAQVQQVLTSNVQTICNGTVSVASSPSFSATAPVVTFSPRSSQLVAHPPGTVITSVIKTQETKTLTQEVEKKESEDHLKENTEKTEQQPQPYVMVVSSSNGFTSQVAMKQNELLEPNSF
A further experiment has as its target T5, EHF (Homo sapiens, UniProt Q9NZC4 1-300).
T5 sequence: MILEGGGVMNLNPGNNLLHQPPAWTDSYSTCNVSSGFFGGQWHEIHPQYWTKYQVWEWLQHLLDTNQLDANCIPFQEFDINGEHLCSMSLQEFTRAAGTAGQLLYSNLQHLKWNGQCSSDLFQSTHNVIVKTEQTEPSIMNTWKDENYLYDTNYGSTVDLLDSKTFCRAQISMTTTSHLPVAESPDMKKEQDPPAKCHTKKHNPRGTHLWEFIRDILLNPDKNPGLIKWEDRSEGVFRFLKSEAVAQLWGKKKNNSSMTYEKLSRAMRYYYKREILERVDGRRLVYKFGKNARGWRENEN
The following applies: protein: recombinant; tags: N-terminal GST; dsDNA, one strand shown. The method, boiled down:
as §1

The target of the next experiment is SPI1 (Homo sapiens, UniProt P17947 1-270). To be noted: protein: recombinant; tags: N-terminal GST; dsDNA, one strand shown. The method, boiled down:
as §1

The target in the next experiment is SPIB (Homo sapiens, UniProt Q01892 1-262). To be noted: protein: recombinant; tags: N-terminal GST; dsDNA, one strand shown. The method in brief: as §1
Sequence of SPIB (Q01892 whole entry): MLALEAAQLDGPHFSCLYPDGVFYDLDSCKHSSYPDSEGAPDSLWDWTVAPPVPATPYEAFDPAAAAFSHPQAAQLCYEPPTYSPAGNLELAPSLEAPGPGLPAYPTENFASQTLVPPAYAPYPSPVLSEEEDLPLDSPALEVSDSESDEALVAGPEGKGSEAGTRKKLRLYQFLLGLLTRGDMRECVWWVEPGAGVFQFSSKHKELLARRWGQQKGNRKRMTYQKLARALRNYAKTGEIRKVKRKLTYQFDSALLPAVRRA
In a further experiment the target is T6, FEV (Homo sapiens, UniProt Q99581 1-238).
T6 sequence: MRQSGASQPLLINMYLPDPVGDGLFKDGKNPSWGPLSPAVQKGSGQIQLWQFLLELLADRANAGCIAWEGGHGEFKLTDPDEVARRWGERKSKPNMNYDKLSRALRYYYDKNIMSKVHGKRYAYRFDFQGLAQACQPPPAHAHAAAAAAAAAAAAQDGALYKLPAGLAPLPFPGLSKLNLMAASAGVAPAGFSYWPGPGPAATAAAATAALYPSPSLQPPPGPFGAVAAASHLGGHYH
The following applies: protein: recombinant; tags: N-terminal GST; dsDNA, one strand shown. The method, boiled down:
as §1

Another experiment deals with ETV5 (Homo sapiens, UniProt P41161 1-510). The following applies: protein: recombinant; tags: N-terminal GST; dsDNA, one strand shown. The method in brief:
as §1

The next experiment addresses HSF1 (Homo sapiens, UniProt Q00613 1-529). To be noted: protein: recombinant; tags: N-terminal GST; chain copies: 3; dsDNA, one strand shown. The method in brief: as §1
The target of the next experiment is T7, SPIC (Homo sapiens, UniProt Q8N5J4 1-248).
T7 sequence: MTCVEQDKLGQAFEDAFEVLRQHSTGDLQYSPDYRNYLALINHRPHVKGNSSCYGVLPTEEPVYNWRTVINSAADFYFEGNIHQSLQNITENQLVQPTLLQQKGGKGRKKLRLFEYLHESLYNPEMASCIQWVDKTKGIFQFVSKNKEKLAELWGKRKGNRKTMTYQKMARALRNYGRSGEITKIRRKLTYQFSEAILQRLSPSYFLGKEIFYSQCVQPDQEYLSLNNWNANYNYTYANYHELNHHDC
The following applies: protein: recombinant; tags: N-terminal GST; dsDNA, one strand shown. The method in brief: as §1

In the next experiment the target is ELF4 (Homo sapiens, UniProt Q99607 1-663). The following applies: protein: recombinant; tags: N-terminal GST; dsDNA, one strand shown. The method, boiled down:
as §1

The next experiment concerns the target T8, ELK4 (Homo sapiens, UniProt P28324-2 1-405).
T8 sequence: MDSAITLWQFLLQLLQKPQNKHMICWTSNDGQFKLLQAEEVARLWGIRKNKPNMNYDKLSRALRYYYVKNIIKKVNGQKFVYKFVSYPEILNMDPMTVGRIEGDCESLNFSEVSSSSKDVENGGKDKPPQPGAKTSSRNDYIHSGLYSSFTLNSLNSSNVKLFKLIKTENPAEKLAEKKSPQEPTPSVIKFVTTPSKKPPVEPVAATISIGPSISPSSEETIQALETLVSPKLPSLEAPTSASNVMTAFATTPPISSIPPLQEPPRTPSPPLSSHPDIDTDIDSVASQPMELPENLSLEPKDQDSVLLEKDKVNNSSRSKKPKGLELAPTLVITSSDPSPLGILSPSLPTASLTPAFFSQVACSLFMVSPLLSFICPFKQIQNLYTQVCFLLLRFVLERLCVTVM
To be noted: protein: recombinant; tags: N-terminal GST; dsDNA, one strand shown. The method in brief: as §1

In a further experiment the target is T9, ETV2 (Homo sapiens, UniProt O00321 1-342).
T9 sequence: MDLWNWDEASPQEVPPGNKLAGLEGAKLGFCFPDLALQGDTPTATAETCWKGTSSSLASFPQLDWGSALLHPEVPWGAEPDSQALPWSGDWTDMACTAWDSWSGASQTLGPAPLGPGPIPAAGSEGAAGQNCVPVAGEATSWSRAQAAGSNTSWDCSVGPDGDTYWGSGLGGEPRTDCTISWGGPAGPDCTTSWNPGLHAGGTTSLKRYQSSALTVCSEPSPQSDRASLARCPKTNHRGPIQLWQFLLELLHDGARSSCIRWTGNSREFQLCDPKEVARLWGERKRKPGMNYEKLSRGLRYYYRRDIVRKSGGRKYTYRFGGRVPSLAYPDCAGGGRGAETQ
The following applies: protein: recombinant; tags: N-terminal GST; dsDNA, one strand shown. The method in brief:
as §1

In another experiment the target is T10, ELF3 (Homo sapiens, UniProt P78545 1-371).
T10 sequence: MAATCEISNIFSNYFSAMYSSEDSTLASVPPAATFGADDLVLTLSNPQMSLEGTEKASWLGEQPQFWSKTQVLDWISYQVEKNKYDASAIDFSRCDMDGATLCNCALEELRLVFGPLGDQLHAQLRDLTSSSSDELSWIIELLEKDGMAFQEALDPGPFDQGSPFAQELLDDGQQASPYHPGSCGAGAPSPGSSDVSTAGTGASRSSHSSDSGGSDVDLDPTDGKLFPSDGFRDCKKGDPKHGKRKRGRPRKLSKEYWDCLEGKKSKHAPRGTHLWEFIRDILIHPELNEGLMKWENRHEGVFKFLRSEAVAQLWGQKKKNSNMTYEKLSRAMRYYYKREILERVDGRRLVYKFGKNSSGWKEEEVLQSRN
The following applies: protein: recombinant; tags: N-terminal GST; dsDNA, one strand shown. The method, boiled down: as §1

The target in a further experiment is CRX (Homo sapiens, UniProt O43186 1-299). To be noted: protein: recombinant; tags: N-terminal GST; dsDNA, one strand shown. The method in brief:
as §1

The next experiment deals with ETV1 (Homo sapiens, UniProt P50549 1-477). To be noted: protein: recombinant; tags: N-terminal GST; dsDNA, one strand shown. The method, boiled down:
as §1

Sequence of ELF4 (Q99607 whole entry): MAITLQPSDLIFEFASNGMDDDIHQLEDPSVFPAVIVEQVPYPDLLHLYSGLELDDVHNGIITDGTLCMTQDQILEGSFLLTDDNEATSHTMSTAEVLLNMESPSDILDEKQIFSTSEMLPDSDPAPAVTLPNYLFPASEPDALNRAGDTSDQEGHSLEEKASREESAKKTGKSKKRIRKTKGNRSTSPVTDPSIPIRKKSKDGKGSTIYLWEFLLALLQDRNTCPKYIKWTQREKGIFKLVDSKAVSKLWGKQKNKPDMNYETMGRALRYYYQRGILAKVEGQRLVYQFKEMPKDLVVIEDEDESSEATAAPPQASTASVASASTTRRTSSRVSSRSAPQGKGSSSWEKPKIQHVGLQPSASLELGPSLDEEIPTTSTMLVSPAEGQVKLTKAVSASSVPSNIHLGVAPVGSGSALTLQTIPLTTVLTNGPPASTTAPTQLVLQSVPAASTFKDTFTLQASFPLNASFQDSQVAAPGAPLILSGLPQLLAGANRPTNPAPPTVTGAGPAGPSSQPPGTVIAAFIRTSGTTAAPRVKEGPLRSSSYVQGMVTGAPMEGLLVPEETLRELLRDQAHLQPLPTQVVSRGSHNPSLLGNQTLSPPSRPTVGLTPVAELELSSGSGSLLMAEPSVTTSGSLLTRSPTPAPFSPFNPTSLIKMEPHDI
Sequence of HSF1 (Q00613 whole entry): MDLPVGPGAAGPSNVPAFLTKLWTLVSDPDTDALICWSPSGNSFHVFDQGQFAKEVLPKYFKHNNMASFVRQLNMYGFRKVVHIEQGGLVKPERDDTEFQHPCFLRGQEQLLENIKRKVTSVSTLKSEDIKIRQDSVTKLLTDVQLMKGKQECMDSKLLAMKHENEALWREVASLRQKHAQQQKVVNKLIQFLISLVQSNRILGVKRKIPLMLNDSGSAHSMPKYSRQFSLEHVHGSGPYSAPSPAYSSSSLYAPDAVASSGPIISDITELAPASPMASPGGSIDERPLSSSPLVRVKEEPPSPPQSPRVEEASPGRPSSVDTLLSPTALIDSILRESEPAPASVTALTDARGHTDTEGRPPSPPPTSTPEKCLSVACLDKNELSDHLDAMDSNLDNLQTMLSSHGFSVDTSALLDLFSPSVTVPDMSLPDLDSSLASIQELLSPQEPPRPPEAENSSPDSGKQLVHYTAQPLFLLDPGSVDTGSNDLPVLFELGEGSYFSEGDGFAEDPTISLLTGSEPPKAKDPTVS
Sequence of ETV1 (P50549 whole entry): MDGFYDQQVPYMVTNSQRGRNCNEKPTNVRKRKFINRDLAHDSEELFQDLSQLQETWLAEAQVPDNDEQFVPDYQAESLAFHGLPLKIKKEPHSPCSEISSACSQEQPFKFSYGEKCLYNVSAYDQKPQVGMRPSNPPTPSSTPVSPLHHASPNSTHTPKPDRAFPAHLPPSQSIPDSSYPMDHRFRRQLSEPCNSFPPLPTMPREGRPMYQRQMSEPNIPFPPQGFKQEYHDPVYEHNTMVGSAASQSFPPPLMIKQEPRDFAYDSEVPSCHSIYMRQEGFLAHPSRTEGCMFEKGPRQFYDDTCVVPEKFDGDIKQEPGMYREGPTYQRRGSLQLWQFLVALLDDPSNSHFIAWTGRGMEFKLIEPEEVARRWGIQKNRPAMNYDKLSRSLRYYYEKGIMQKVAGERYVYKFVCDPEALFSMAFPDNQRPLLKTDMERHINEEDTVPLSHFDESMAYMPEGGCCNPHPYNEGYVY
Sequence of CRX (O43186 whole entry): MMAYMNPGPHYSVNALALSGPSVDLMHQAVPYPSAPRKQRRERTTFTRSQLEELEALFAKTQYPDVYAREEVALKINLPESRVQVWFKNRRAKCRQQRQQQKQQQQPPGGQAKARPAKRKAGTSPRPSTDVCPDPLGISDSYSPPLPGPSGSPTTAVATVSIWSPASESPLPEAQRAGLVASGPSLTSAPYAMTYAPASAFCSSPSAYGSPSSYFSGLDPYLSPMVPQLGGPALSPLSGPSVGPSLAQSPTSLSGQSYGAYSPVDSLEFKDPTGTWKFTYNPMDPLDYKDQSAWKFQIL
Sequence of ETV5 (P41161 whole entry): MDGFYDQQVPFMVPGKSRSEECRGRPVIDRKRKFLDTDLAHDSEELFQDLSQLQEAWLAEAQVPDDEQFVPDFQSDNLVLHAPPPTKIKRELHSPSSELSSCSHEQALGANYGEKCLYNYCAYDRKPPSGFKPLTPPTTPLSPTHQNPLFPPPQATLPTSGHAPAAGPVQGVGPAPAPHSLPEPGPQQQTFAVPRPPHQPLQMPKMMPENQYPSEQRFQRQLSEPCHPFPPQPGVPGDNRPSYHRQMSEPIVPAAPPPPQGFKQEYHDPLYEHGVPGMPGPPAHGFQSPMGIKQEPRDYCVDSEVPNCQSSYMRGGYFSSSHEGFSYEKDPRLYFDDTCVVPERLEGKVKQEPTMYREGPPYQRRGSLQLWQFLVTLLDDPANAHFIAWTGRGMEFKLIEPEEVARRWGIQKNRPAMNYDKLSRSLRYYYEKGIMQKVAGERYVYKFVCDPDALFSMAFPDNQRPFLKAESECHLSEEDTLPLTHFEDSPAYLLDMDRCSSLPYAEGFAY

Regarding TCTATG, the binding signal in the experiment with FLI1 is 1.12 fold enrichment (6-mer frequency, TF over GST control); with ELK1, 1.2 fold enrichment (6-mer frequency, TF over GST control); with GABPA it was 1.21 fold enrichment (6-mer frequency, TF over GST control); with ERG it was 1.03 fold enrichment (6-mer frequency, TF over GST control); in the experiment with ELF1, 1.12 fold enrichment (6-mer frequency, TF over GST control); with EHF, 1.13 fold enrichment (6-mer frequency, TF over GST control). The binding signal in the experiment with SPI1 was 1.09 fold enrichment (6-mer frequency, TF over GST control); in the experiment with SPIB it was 1.12 fold enrichment (6-mer frequency, TF over GST control); with FEV it was 1.06 fold enrichment (6-mer frequency, TF over GST control); in the experiment with ETV5, 1.1 fold enrichment (6-mer frequency, TF over GST control); with HSF1, 1.16 fold enrichment (6-mer frequency, TF over GST control); with SPIC it was 1.11 fold enrichment (6-mer frequency, TF over GST control). Further, the binding signal with ELF4 was 1.14 fold enrichment (6-mer frequency, TF over GST control); with ELK4, 1.16 fold enrichment (6-mer frequency, TF over GST control); with ETV2 it was 1.25 fold enrichment (6-mer frequency, TF over GST control); in the experiment with ELF3, 1.1 fold enrichment (6-mer frequency, TF over GST control); with CRX, 1.11 fold enrichment (6-mer frequency, TF over GST control); with ETV1, 1.1 fold enrichment (6-mer frequency, TF over GST control).
